Test results taken from PubChem BioAssay.
Values without a mark were called inactive. The source made the active and inactive calls. Cut-off read from the data, not from the text of the source, unless noted: active = inhibition above about 42%; inactive = the rest.

Tests used:
[1] = StAR promoter reporter inhibitors, counter-screen for LRH-1 inverse agonist project, cell-based, luminescence, high throughput (AID 651611; in the data active = inhibition above about 28%); settings: StAR promoter luciferase reporter counterscreen, at 3.6 µM, active compounds read high
[2] = biological target: Nuclear receptor subfamily 5 group A member 2 (Homo sapiens) (UniProt O00482); assay: NR5A2 activity suppression in reporter cells – cell-based, luminescence, confirmation (AID 651613); settings: cell-based LRH-1 luciferase reporter, inverse agonism; at 3.6 µM; active compounds read high;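 note: HEK293T cells co-transfected with LRH-1 and StAR promoter luciferase reporter; 0% = vehicle wells and 100% = parental cells lacking receptor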
[3] = biological target: Steroidogenic factor 1 (Homo sapiens) (UniProt Q13285); assay: inverse agonism at SF1 nuclear receptor – cell-based, luminescence, high throughput, counter-screen for LRH-1 inverse agonist project (AID 651614; in the data active = inhibition above about 44%;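 note: cells cotransfected with StAR promoter reporter and SF1 expression vector; 0% = vehicle on cells with receptor and 100% = vehicle on cells lacking receptor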); settings: cell-based SF1 luciferase reporter, at 3.6 µM, active compounds read high
[4] = compounds suppressing VP16-driven luciferase signal – cell-based, luminescence, high throughput, counter-screen for LRH-1 inverse agonist project (AID 651615; in the data active = inhibition above about 33%); settings: Gal4-VP16 luciferase reporter cells, at 3.6 µM, active compounds read high
[5] = tested on: transactivating tegument protein VP16 (Human herpesvirus 1); assay: compounds suppressing VP16-driven luciferase signal – cell-based, luminescence, single concentration, counter-screen for SRC2 inhibitor project (AID 652007; in the data active = inhibition above about 36%); settings: cell-based VP16 transactivation luciferase reporter, at 8.9 µM, active compounds read high
[6] = biological target: Nuclear receptor coactivator 2 (Homo sapiens) (UniProt Q15596); assay: inhibition of GAL4-SRC2 driven luciferase expression – cell-based, luminescence, HEK293, triplicate, confirmation (AID 652008;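 active = mean inhibition above 46.5%, the solvent-only control mean plus 3 SD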;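 note: 0% = DMSO-treated cells and 100% = Gossypol at 36 µM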); settings: HEK293 GAL4-SRC2 luciferase reporter, at 8.9 µM, active compounds read high
Chain of Nuclear receptor coactivator 2 (Homo sapiens) (Q15596 whole entry, looked up, the tested form may be a part): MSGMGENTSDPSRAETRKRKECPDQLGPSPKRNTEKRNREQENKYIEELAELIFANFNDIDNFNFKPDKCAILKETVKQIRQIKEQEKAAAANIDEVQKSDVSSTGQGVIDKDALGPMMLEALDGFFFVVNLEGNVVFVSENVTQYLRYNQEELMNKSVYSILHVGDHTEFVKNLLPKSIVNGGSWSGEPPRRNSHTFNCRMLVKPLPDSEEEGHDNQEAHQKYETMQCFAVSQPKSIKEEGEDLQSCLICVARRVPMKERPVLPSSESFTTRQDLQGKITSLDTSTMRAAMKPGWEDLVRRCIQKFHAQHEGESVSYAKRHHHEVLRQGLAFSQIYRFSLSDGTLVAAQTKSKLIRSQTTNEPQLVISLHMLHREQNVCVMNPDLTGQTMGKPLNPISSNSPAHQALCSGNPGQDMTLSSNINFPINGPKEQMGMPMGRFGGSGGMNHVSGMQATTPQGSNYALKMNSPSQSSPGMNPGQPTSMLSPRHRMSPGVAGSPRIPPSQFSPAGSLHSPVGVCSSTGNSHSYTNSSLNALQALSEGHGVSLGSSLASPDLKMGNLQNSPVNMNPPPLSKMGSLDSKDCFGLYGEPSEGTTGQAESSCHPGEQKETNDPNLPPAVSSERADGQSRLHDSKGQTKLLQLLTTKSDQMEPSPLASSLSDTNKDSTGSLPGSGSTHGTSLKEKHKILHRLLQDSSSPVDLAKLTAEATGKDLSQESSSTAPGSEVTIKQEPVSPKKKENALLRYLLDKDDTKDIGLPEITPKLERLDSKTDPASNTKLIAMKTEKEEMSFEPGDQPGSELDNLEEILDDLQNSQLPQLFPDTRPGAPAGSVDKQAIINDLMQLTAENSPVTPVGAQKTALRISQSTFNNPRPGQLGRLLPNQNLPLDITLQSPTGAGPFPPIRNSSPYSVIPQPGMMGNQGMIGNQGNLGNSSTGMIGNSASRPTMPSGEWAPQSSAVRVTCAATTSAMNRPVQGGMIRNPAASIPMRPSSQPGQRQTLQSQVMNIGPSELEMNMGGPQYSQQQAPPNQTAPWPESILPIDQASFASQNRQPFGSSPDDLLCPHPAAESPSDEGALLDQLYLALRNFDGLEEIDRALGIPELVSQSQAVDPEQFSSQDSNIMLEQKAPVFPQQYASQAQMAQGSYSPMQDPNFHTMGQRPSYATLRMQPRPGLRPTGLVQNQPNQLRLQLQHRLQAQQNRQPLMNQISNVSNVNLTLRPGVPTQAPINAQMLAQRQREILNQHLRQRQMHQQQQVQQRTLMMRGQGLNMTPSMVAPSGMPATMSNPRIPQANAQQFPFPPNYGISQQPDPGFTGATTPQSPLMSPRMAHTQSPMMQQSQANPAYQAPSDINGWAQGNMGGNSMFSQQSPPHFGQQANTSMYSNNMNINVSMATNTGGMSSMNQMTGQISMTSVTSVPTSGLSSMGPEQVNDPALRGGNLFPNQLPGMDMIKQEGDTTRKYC

Chain of Nuclear receptor subfamily 5 group A member 2 (Homo sapiens) (O00482 whole entry, looked up): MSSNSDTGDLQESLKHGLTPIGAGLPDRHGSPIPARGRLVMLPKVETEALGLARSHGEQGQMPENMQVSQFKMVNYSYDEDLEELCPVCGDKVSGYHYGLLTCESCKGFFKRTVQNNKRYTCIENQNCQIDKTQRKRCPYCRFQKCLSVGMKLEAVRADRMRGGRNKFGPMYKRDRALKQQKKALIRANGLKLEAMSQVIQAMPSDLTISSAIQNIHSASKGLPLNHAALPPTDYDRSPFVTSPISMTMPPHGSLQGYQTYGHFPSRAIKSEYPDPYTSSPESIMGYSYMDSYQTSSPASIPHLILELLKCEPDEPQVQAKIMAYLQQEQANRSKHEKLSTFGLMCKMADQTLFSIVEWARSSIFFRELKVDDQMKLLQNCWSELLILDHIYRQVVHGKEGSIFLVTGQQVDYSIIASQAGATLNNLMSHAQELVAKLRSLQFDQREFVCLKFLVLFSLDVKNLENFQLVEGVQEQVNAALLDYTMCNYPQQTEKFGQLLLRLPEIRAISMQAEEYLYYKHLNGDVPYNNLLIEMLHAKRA
Chain of Steroidogenic factor 1 (Homo sapiens) (Q13285 whole entry, looked up, the tested form may be a part): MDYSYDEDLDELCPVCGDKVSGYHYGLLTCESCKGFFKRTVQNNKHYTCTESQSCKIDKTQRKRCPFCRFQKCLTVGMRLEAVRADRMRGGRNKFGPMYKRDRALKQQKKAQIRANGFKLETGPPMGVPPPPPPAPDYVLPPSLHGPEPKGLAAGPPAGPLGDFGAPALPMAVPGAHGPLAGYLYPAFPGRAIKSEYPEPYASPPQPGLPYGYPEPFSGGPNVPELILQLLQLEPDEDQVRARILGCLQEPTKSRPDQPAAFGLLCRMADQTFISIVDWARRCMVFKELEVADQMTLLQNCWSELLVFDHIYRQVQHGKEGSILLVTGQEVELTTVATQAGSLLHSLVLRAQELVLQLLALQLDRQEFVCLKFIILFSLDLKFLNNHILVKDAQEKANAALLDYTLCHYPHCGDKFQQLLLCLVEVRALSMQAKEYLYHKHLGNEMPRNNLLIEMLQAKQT

## COc1cc(C(=O)Nc2sc3c(c2C#N)CCN(C(C)=O)C3)cc(OC)c1OC
[1]
  inhibition: 23.3%
[2]
  inhibition: 66.3% (active)
[3]
  inhibition: 62.2% (active)
[4]
  inhibition: -16.2%

## COc1ccc(CC(NC(C)=O)C(=O)NC2CCN(c3nnnn3-c3ccccc3)CC2)cc1 (stereo not drawn)
[1]
  inhibition: 10.5%
[2]
  inhibition: 45.1% (active)
[3]
  inhibition: 43.8% (active)
[4]
  inhibition: 2.12%

## CN1CCN(c2nc(-c3ccccc3O)nc3ccccc23)CC1
[1]
  inhibition: 5.26%
[2]
  inhibition: 42% (active)
[3]
  inhibition: 26.3%
[4]
  inhibition: 39.5% (active)

## Cc1ccc(-n2nc(C)c(NC(=O)CCl)c2C)cc1
[1]
  inhibition: 35.8% (active)
[2]
  inhibition: 47% (active)
[3]
  inhibition: 57.2% (active)
[4]
  inhibition: -120%

## Cc1cc(C)c(C#N)c(Sc2nc(C)c([N+](=O)[O-])c(C)c2C#N)n1
[1]
  inhibition: 3.51%
[2]
  inhibition: 10.9%
[3]
  inhibition: 9.59%
[4]
  inhibition: 20.6%
[5]
  inhibition: 12.9%
[6]
  inhibition: 25.4%

## CCS(=O)(=O)N1Cc2cc(C(=O)NCC3CC3)nc(-c3cccc(-c4cccnc4)c3)c2[C@@H]1CCO
[1]
  inhibition: 8.53%
[2]
  inhibition: 47.6% (active)
[3]
  inhibition: 41.8%
[4]
  inhibition: -27.8%

## CC1Cc2ccccc2N1C1=CC(=O)CC(C)(C)C1 (stereo not drawn)
[1]
  inhibition: 21.4%
[2]
  inhibition: 55.3% (active)
[3]
  inhibition: 51.9% (active)
[4]
  inhibition: -3.44%

## COc1ccc(C(=O)Nc2ccc(S(=O)(=O)N3CCc4ccccc43)cc2)cc1
[1]
  inhibition: 29.2% (active)
[2]
  inhibition: 40.6%
[3]
  inhibition: 44.5% (active)
[4]
  inhibition: 44.7% (active)

## CCOC(=O)C(C)Oc1cccc2c(=O)n(CC(=O)Nc3ccc(OCC)cc3)ccc12 (stereo not drawn)
[1]
  inhibition: 4.74%
[2]
  inhibition: 60.1% (active)
[3]
  inhibition: 58.8% (active)
[4]
  inhibition: -11.2%
